An excerpt weighted towards active compounds, which were near 5.7% of everything screened.
ssDAF-12 act: activators of S. stercoralis DAF-12 nuclear receptor; HEK293 ssDAF-12/GRIP1 lit1-tk-luc reporter, luminescence; % of 3 µM dafachronic acid response; activation, % at 6.8 µM; 1% of 370,000 active;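 active = activation above the mean over all tested compounds plus 3 SD, cut at about 0.9% in these data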
DAX1 inh-1: blocks DAX1 repression of SF-1 activated StAR promoter; inhibition, % at 6.8 µM; AID 652010; 1.1% of 370,000 active; HEK293T StAR-luciferase reporter, SF-1/DAX-1 repression relief;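 active = inhibition above the mean over all tested compounds plus 3 SD, cut at about 3.6% in these data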;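 also: higher inhibition means more luminescence from relief of DAX-1 repression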
hgDAF-12 ag: activates the H. glycines DAF-12 receptor ligand-binding domain; HEK293 GAL4-hgDAF12 UAS-luciferase reporter, agonist luminescence; normalized to butyrate control; activation, % at 6.8 µM; 1.8% of 370,000 active; AID 687014;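 active = activation above a cutoff set at the mean of all screened compounds plus 3 SD, cut at about 10% in these data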
DAX1 inh-2: NR0B1 (DAX1) inhibition; P51843; HEK293 Gal4-DAX1 luciferase reporter, luminescence; inhibition, % at 6.75 µM; 0.99% of 340,000 active; AID 504766;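 active = inhibition above the mean over all tested compounds plus 3 SD, cut at about 4.2% in these data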;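 also: inhibition shows as a rise in luminescence from relieved DAX1 repression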
AHR activator: activates the human aryl hydrocarbon receptor; P35869; activation, % at 5 µM; 2.5% of 320,000 active; AHR-responsive luciferase reporter cells, luminescence; in the data active = activation above about 47%
Target sequence (P35869 whole entry, looked up): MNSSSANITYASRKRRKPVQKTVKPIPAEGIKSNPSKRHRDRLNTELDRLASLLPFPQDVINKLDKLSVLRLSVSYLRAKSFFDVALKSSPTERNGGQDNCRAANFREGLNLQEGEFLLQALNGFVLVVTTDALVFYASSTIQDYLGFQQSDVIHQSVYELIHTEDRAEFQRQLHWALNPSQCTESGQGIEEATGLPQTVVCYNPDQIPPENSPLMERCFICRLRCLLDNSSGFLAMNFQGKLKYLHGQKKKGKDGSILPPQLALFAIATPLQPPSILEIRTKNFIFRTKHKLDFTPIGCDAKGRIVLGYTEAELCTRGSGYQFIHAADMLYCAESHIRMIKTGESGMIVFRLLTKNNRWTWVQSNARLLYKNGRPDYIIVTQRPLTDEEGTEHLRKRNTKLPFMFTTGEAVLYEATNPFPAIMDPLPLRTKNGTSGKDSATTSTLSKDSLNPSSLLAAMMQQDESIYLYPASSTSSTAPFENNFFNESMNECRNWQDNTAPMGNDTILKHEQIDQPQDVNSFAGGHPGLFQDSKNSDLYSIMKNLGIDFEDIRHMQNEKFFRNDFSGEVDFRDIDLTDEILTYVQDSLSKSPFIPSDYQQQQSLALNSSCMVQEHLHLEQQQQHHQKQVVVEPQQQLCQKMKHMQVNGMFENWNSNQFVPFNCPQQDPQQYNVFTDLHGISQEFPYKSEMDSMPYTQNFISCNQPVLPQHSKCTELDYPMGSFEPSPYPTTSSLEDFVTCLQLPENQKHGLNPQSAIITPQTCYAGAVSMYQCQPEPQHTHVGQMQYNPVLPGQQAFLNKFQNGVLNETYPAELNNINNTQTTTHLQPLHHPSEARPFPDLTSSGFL
hcDAF-12 act: activates DAF-12 receptor from parasite H. contortus; 1.4% of 370,000 active; HEK293 hcDAF-12 lit1-tk-luc reporter, luminescence; 0% DMSO, 100% Δ7-dafachronic acid; activation, % at 6.8 µM; AID 652067;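 active = activation above the mean of all tested compounds plus 3 SD, cut at about 5.5% in these data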
Large screens that a line does not name were inactive.

CN1C(=O)C(O)(c2nnc(-c3ccccc3)o2)c2ccccc21 (centres undefined)	ssDAF-12 act 1.1
O=C(N/C(=C/c1ccc(Cl)cc1)c1nc2ccccc2[nH]1)c1ccco1	AHR activator 70
Cc1cc(N2O[C@]34C=C[C@]25C[C@@H](O)CC[C@]5(C)C3CC[C@]2(C)[C@@H]([C@H](C)/C=C/[C@H](C)C(C)C)CC[C@H]24)no1 (some centres undefined)	ssDAF-12 act 1.0 (no result: AHR activator)
O=c1[nH]c2c(s1)C=Nc1ccccc1N2	hcDAF-12 act 6.2
CN(C)S(=O)(=O)c1cccc(NC(=O)c2c[nH]c3ccccc23)c1	ssDAF-12 act 1.3, AHR activator 49.4
CCOc1cc(Br)ccc1S(=O)(=O)NCc1ccccc1	none (no result: ssDAF-12 act, DAX1 inh-1, hgDAF-12 ag, hcDAF-12 act)
Clc1ccc(-c2cnc(Oc3ccccc3)nc2)cc1	hgDAF-12 ag 10.8
Cc1ccc(C(=O)NNC(=O)c2ccccc2-n2cccc2)cc1	none
NC(Cc1ccc2nsnc2c1)C(=O)O (centres undefined)	ssDAF-12 act 2.9
O=C(c1cc(COc2ccc(F)cc2F)on1)N1CC2C[C@@H]3CC1C[C@H](C2)C3	none
O=c1oc2ccccc2cc1-c1ccccc1	DAX1 inh-2 6.0
O=C(Nc1ccccc1)Nc1csc2ccccc12	AHR activator 61.2 (no result: DAX1 inh-2)
C[C@H](O)[C@@H]1C(=O)N2CCc3c([nH]c4cccc(-c5ccccc5)c34)[C@@H]2C[C@@H]1N(C)C(=O)c1ccccc1	none (no result: DAX1 inh-2, AHR activator)
COC(=O)/C(=C(/F)SCC(C)=O)C(F)(F)F	none (no result: ssDAF-12 act, DAX1 inh-1, hgDAF-12 ag, DAX1 inh-2, hcDAF-12 act)
CCN1CCN(c2ccc(NC(=O)c3cccc(F)c3)cc2Cl)CC1	hgDAF-12 ag 12.7
Cc1nc(NC(=O)CCc2ccccc2)sc1C	none
Nc1ccccc1Nc1cc(-c2ccccc2)[nH]n1	hcDAF-12 act 6.0 (no result: AHR activator)
COc1cc(OC)cc(-c2sc3ccc(OC)cc3c2C#CC(C)(C)O)c1	none
O=C(Nc1cccc2c1CCCC2)c1cc(C2CCCCN2C(=O)OCCF)on1 (centres undefined)	none (no result: DAX1 inh-2, AHR activator)
CC(Cl)C(=O)NNC(=O)CNS(=O)(=O)c1ccccc1 (centres undefined)	none
S=C(Nc1ccccn1)Nc1ccccc1Cl	AHR activator 68
COc1ccc(CCNC(=O)CCN2C(=O)COc3ccccc32)cc1OC	AHR activator 85
CCCc1cc(=O)[nH]c(SCC(=O)NCCC2=CCCCC2)n1	none
O=C(Nc1ccc(Cl)cc1)Nc1ccccn1	hgDAF-12 ag 12.0, AHR activator 49.6
CC(C)Oc1ccc(F)cc1-c1cc(C(=O)Nc2ccccc2)[nH]n1	none (no result: DAX1 inh-2, AHR activator)
COc1ccc2nc(N/C(N)=N/S(C)(=O)=O)nc(C)c2c1	DAX1 inh-2 4.6
COc1ccccc1Nc1nc(C)cc(C)c1C(N)=O	none
CC1(C)Cc2c(cnn2-c2ccccc2)C(NC(=O)CCCn2cncn2)C1 (centres undefined)	none (no result: AHR activator)
COc1cc(C=C2C(=O)c3ccccc3C2=O)cc(OC)c1OC	none
Cc1ccc(NC(=O)CN(C)C(=O)/C=C/c2cccs2)cc1	ssDAF-12 act 1.3
Clc1ccc2ncc(-c3nnnn3-c3ccccc3)c(-c3ccccc3)c2c1	none
COC(=O)Cc1ccc(NC(=S)NC2CC2)cc1	none
Cc1nc(Nc2ccccc2)sc1C	DAX1 inh-2 7.2
O=C(O)c1c2c(nc3ccccc13)/C(=C/c1ccc(O)cc1)CC2	none
O=C(OCCNc1nc(-c2ccccc2)nc2ccccc12)c1cccnc1	AHR activator 48
Cc1ccsc1/C=N/n1c(-c2ccncc2)n[nH]c1=S	none
COc1ccc(N(C(=O)c2ccco2)C(C(=O)NC2CCCC2)c2ccncc2)cc1 (centres undefined)	none
COc1ccc(/C=N/Nc2cc(N(C)C)nc(N(C)C)n2)cc1	AHR activator 49
Clc1ccc(-c2ccc(/C=N/Nc3nncc(-c4ccccc4)n3)o2)cc1	none
COc1cc(-c2coc3c(C(=O)Nc4ccc(C(C)C)cc4)cccc23)ccc1O	ssDAF-12 act 0.9, DAX1 inh-1 4.0, hcDAF-12 act 5.6 (no result: DAX1 inh-2, AHR activator)
Cc1ccc2nc(-c3ccccc3)c(CN3CCOCC3)n2c1	hgDAF-12 ag 11
O=c1ccn([C@@H]2O[C@H](CNCc3ccccc3OCc3ccc(Cl)cc3Cl)[C@@H](O)[C@H]2O)c(=O)[nH]1	none (no result: DAX1 inh-2, AHR activator)
CCOC(=O)Nc1cc2c(cc1[N+](=O)[O-])-c1ccccc1C2=O	none (no result: AHR activator)
CC(C)N(C(=O)N1CCN(c2ccnc3cc(Cl)ccc23)CC1)C(C)C	none (no result: AHR activator)
NC(=O)CCN1CCCCC1	DAX1 inh-2 4.5
O=C(c1ccccc1-c1nc(-c2ccc(F)cc2)no1)N1CCCC1	AHR activator 50.2
N=C(N)c1ccc(Cl)cc1	AHR activator 52
S=c1[nH]nc2ccccn12	none (no result: AHR activator)
CSc1ccc(C#N)cc1NC(=O)c1ccc(Cl)cc1Cl	AHR activator 59.2
C/C(=N\Nc1ccc(Cl)c(C(=O)O)c1)c1ccc(Br)s1	none
CC1(NC(=O)NCCCCCCNC(=O)NC2(C)CCS(=O)(=O)C2)CCS(=O)(=O)C1 (centres undefined)	none
Cc1ccc(C)c(OCC(O)CN2CCCCC2C)c1 (centres undefined)	AHR activator 48
COC(=O)CN1C(=O)C(O)(CC(=O)c2ccc(C)cc2)c2cc(Br)ccc21 (centres undefined)	DAX1 inh-2 4.5
Cc1ccccc1OCCC(=O)Nc1ccc(S(=O)(=O)N2CCCC2)cc1	none (no result: AHR activator)
CCOC(=O)c1nnn(-c2ccc([N+](=O)[O-])cc2[N+](=O)[O-])c1C	none
c1ccc2[nH]c(-c3ccncc3)nc2c1	none
CCc1cc(=O)oc2c3c(cc(OCC(=O)NC4CC4)c12)OC(C)(C)CC3	none
CCOC(=S)N/C(=N\S(=O)(=O)c1ccc(C)cc1)c1ccccc1	none
NNC(=O)Cn1nnc(-c2ccc(C(F)(F)F)cc2)n1	ssDAF-12 act 0.9 (no result: DAX1 inh-2)
COc1ccc(-c2csc(NC(=O)CN3C(=O)C4CCCCC4C3=O)n2)c(OC)c1 (centres undefined)	none
O=C(NNC(=O)c1sccc1-n1cccc1)Nc1ccc(F)cc1	AHR activator 62
O=C1C=CC2=C3c4cc(O)c(O)cc4CC3(O)COC2=C1O (centres undefined)	DAX1 inh-2 5.2 (no result: AHR activator)
Cc1cc(C(=O)CN2C(=O)NC3(CCCCC3)C2=O)c(C)n1Cc1ccco1	ssDAF-12 act 2.6, DAX1 inh-1 4.0, hgDAF-12 ag 11.3, DAX1 inh-2 7.1
Cc1ccc(NC(C)C(=O)N/N=C/c2c[nH]c3ccccc23)cc1 (centres undefined)	none
Cc1ccc(CNC(=O)CSc2ccsc2[N+](=O)[O-])cc1	hgDAF-12 ag 11, hcDAF-12 act 6.5
